For experiment [1], the system named is MILI (PIWIL2) piRISC loaded with L1MC piRNA (26 nt). Put plainly: pre-steady-state target cleavage rate (min^-1); guide: L1MC piRNA 5'p-UAACUAAAUACUAUGCAAGCUGUAGG; higher = faster piRNA-guided slicing of the target. The method in brief:
(§1)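 A transcribed, DNA-blocked target RNA library (0.1 nM) and 1 nM active affinity-purified piRISC bearing one synthetic guide were incubated in HEPES–potassium acetate buffer at 33 °C for 0–8 or 0–960 min, either with or without 500 nM GTSF1 partner protein. Uncleaved targets were sequenced, normalised to depth and to weakly complementary targets, and pooled over three trials, with k3 capped at 0.0001 min^-1. The pre-steady-state cleavage rate was derived with a burst-and-steady-state fit.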

In experiment [2] the test system is EfPiwi piRISC loaded with L1MC piRNA (26 nt). The experiment is described as follows: pre-steady-state target cleavage rate (min^-1); auxiliary factor: 500 nM Ephydatia muelleri Gtsf1; guide: L1MC piRNA 5'p-UAACUAAAUACUAUGCAAGCUGUAGG; MIWI and MILI are mouse PIWI proteins and EfPiwi is from a freshwater sponge; tags in brackets are library labels; higher = faster piRNA-guided slicing of the target. The method in brief: as §1
The mark [3] stands for this setting: auxiliary factor: 500 nM mouse GTSF1.
Setting [4] is: auxiliary factor: none (no GTSF1).

± gives the standard deviation.

Take UCCUCCUACAGCAACCAUAGUAUUUAGUUA: the “pre-steady-state target cleavage rate” value in experiment [1] (setting [3]) amounted to 0.21 ± 0.022; in experiment [1] (setting [4]), 0.00404 ± 0.002; in experiment [2] it was 0.00322 ± 0.0025.

On to UCCUGGGACAGCUUGCAUAGUAUUUAGUUA, for which the “pre-steady-state target cleavage rate” value was 0.231 ± 0.024 in experiment [1] (setting [3]), 0.0138 ± 0.0034 in experiment [1] (setting [4]) and 0.0163 ± 0.0059 in experiment [2].

In the case of UCCUGGAUGAGCUUCGCAUAGUAUUUAGUUA, the entries for the “pre-steady-state target cleavage rate” value in experiment [1] (setting [3]), in experiment [1] (setting [4]) and in experiment [2] were 0.258 ± 0.02, 0.00539 ± 0.0022 and 0.0219 ± 0.0059, respectively.

Turning to UCCUGGUACAGCGUGCAUAGUAUUUAGUUA, the “pre-steady-state target cleavage rate” value in experiment [1] (setting [3]) stood at 0.225 ± 0.031; in experiment [1] (setting [4]) it was 0.00988 ± 0.0044; in experiment [2], 0.0121 ± 0.004.

UCCUGGUACAGCUUGCAUAGUAUUAUAGUUA: the “pre-steady-state target cleavage rate” value in experiment [1] (setting [3]) is 0.299 ± 0.034; in experiment [1] (setting [4]) it was 0.00483 ± 0.003; in experiment [2] it was 0.00555 ± 0.0023.

UCCUCCUACUGCUUGCAUAGUUUUUAGUUA: the entries for the “pre-steady-state target cleavage rate” value in experiment [1] (setting [3]), in experiment [1] (setting [4]) and in experiment [2] were 0.0525 ± 0.0085, 0.00424 ± 0.002 and 0.0079 ± 0.0028, respectively.

Consider UCCUGGAUCAGCUAGCAUAGUAUUAAGUUA, for which the “pre-steady-state target cleavage rate” value worked out at 0.247 ± 0.019 in experiment [1] (setting [3]), 0.00556 ± 0.0019 in experiment [1] (setting [4]) and 0.00318 ± 0.002 in experiment [2].

For the sequence UCCUGGAAGUCCUUGCAUAGUAUUUAGUUA, the “pre-steady-state target cleavage rate” value in experiment [1] (setting [3]) amounted to 0.159 ± 0.018; in experiment [1] (setting [4]) it was 0.00649 ± 0.0018; in experiment [2], 0.0092 ± 0.0031.

For the sequence UCCUGGAUCAGCUUGCAUAGUAUGUUAGUUA, the “pre-steady-state target cleavage rate” value in experiment [1] (setting [3]) is 0.199 ± 0.017; in experiment [1] (setting [4]), 0.00633 ± 0.0025; in experiment [2], 0.031 ± 0.0087.

For the sequence UCCUCCUACAGCUAGCAUACUAUUUAGUUA, the “pre-steady-state target cleavage rate” value in experiment [1] (setting [3]) stood at 0.0706 ± 0.011; in experiment [1] (setting [4]) it was 0.0031 ± 0.0022; in experiment [2], 0.00634 ± 0.002.

For UCCUGGAUGUCGAUGCAUAUUAUUUAGUUA, the “pre-steady-state target cleavage rate” value came out at 0.016 ± 0.0043 in experiment [1] (setting [3]), 0.00389 ± 0.0019 in experiment [1] (setting [4]) and 0.0047 ± 0.0036 in experiment [2].

Consider UCCUGCUACAGCUUGCAAUGUAUUUAGUUA, for which the results for the “pre-steady-state target cleavage rate” value in experiment [1] (setting [3]), in experiment [1] (setting [4]) and in experiment [2] were 0.0986 ± 0.014, 0.00809 ± 0.002 and 0.00312 ± 0.0024, respectively.

With UCCUGGUACAUCUUGCAUAGUAUUUAGUUA, the entries for the “pre-steady-state target cleavage rate” value in experiment [1] (setting [3]), in experiment [1] (setting [4]) and in experiment [2] were 0.237 ± 0.018, 0.00962 ± 0.0032 and 0.0254 ± 0.01, respectively.

Regarding UCCUGCUACAGCUUGCAUAAUAUUUAGUUA, the figures for the “pre-steady-state target cleavage rate” value in experiment [1] (setting [3]), in experiment [1] (setting [4]) and in experiment [2] were 0.363 ± 0.034, 0.00537 ± 0.0019 and 0.00444 ± 0.0021, respectively.

Take UCCUCCAACAGCUUGCUUAGUAUUUAGUUA: the figures for the “pre-steady-state target cleavage rate” value in experiment [1] (setting [3]), in experiment [1] (setting [4]) and in experiment [2] were 0.262 ± 0.017, 0.0066 ± 0.0021 and 0.0148 ± 0.0053, respectively.

On to “UCCUGGAUGUCCUUGCAUAGUAUUUAGUUA [g2:g19:cont:t1A]”, for which the “pre-steady-state target cleavage rate” value was 0.119 ± 0.018 in experiment [1] (setting [3]), 0.00813 ± 0.0021 in experiment [1] (setting [4]) and 0.00824 ± 0.003 in experiment [2].

Take UCCUGGUACAGCUUGCAUAUUAUUUAGUUA: the entries for the “pre-steady-state target cleavage rate” value in experiment [1] (setting [3]), in experiment [1] (setting [4]) and in experiment [2] were 0.0704 ± 0.01, 0.00385 ± 0.0027 and 0.00464 ± 0.0037, respectively.

Turning to UCCUGGAUGAGCUUGCAUAUUAUUUAGUUA, the “pre-steady-state target cleavage rate” value in experiment [1] (setting [3]) amounted to 0.0637 ± 0.0072; in experiment [1] (setting [4]), 0.00304 ± 0.003; in experiment [2], 0.00658 ± 0.0032.

Consider UCCUCCUACUCGUUGCAUAGUAUUUAGUAA, for which the “pre-steady-state target cleavage rate” value was 0.176 ± 0.024 in experiment [1] (setting [3]), 0.00408 ± 0.0019 in experiment [1] (setting [4]) and 0.00477 ± 0.0029 in experiment [2].

With UCCUGGAUGAGCAUUGCAUAGUAUUUAGUUA, the “pre-steady-state target cleavage rate” value is 0.212 ± 0.022 in experiment [1] (setting [3]), 0.0105 ± 0.0025 in experiment [1] (setting [4]) and 0.008 ± 0.0029 in experiment [2].

As for UCCUGGAAGACCUUGCAUAGUAUUUAGUUA, the “pre-steady-state target cleavage rate” value in experiment [1] (setting [3]) worked out at 0.212 ± 0.02; in experiment [1] (setting [4]), 0.00774 ± 0.0029; in experiment [2] it was 0.00668 ± 0.003.

With UCCUGCUAGAGCUUGCAUAGUAUUUUGUUA, the “pre-steady-state target cleavage rate” value is 0.172 ± 0.025 in experiment [1] (setting [3]), 0.00521 ± 0.0022 in experiment [1] (setting [4]) and 0.00421 ± 0.0016 in experiment [2].

For the sequence UCCUGGAACAGCGUUGCAUAGUAUUUAGUUA, the “pre-steady-state target cleavage rate” value in experiment [1] (setting [3]) amounted to 0.203 ± 0.017; in experiment [1] (setting [4]), 0.0103 ± 0.0025; in experiment [2], 0.0162 ± 0.0046.

In the case of UCCUGGAACUCCUUGCAUAGUAUUUAGUAA, the results for the “pre-steady-state target cleavage rate” value in experiment [1] (setting [3]), in experiment [1] (setting [4]) and in experiment [2] were 0.169 ± 0.02, 0.00259 ± 0.0025 and 0.00371 ± 0.0017, respectively.

Consider UCCUGGAUCAGCUUGCAAUGUAUUUAGUUA, for which the results for the “pre-steady-state target cleavage rate” value in experiment [1] (setting [3]), in experiment [1] (setting [4]) and in experiment [2] were 0.0475 ± 0.011, 0.00413 ± 0.0025 and 0.00462 ± 0.0039, respectively.

For the sequence UCCUGGUACUAGCUUGCAUAGUAUUUAGUUA, the “pre-steady-state target cleavage rate” value in experiment [1] (setting [3]) was 0.068 ± 0.021; in experiment [1] (setting [4]), 0.00943 ± 0.003; in experiment [2] it was 0.00885 ± 0.0038.

For the origin of these results see the supplement of paper PMC10338343.
